Reference: PubChem BioAssay (Tox21)
Where “and” joins values, the source holds several entries; their conditions need not be identical. Equal values may be shown once. Records with an inconclusive call do not appear. The source holds several records for some structures; these can differ, active in one and inactive in another. Calls of active or inactive are those of the source. Unless noted, calls follow the shape of the dose curve; as a rule, active = well fitted curve in the direction sought with a large enough effect in the repeat runs; inconclusive = weak or mixed curves; inactive = no such curve, though single readings can be large; an effect the other way counts as inactive or inconclusive.

Legend:
[1] = qHTS assay to identify small molecule agonists of H2AX - cell viability counter screen (AID 1224847; calls by dose curve;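 also: wild-type CHO-K1 cells; top concentration of the series differs between compounds; nearly all actives have a fitted effect of over 30% in size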)
In short: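 For this counter screen, overnight-attached CHO-K1 cells received test compounds (15 concentrations, 0.76% DMSO final); 3 hr later at 37C, CellTiter-Glo reagent was added and luminescence recorded after 30 min at room temperature.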

[2] = qHTS RealTime-Glo MT Cell Viability Assay in HEK293 cells - 32 hour (AID 1224868); also: top concentration of the series differs between compounds; nearly all actives have a fitted effect of over 50% in size
In short: (§1)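 Luminescence generated by NanoLuc from substrate produced by living HEK293 cells served as the viability signal. Each value reflects the reading at its stated time point during continuous 40 h compound exposure at 37 C.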

[3] = A CellTox Green Cytotoxicity Assay to monitor cytotoxicity in HEK293 cells - 0 hour (AID 1224869); also: nearly all actives have a fitted effect of over 50% in size
In short: (§2)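 Tox21 screen in HEK293: membrane-impermeant cyanine dye fluoresces on binding dead-cell DNA; compound pinned 5 h post-seeding, plates held at 37 C, signal read repeatedly through 40 h.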

[4] = qHTS RealTime-Glo MT Cell Viability Assay in HepG2 cells - 40 hour (AID 1224870); also: nearly all actives have a fitted effect of over 50% in size
In short: (§3)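 HepG2 cells mixed with RealTime-Glo MT reagents (NanoLuc plus cell-permeant prosubstrate) were seeded at 600 cells/well, incubated 5 h at 37 C/5% CO2, then pinned with compounds in DMSO; nonlytic luminescence tracked viability during 40 h treatment.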

[5] = A CellTox Green Cytotoxicity Assay to monitor cytotoxicity in HEK293 cells - 40 hour (AID 1224871); also: nearly all actives have a fitted effect of over 45% in size
In short: as §2

[6] = qHTS RealTime-Glo MT Cell Viability Assay in HepG2 cells - 8 hour (AID 1224873); also: nearly all actives have a fitted effect of over 55% in size
In short: as §3

[7] = qHTS RealTime-Glo MT Cell Viability Assay in HEK293 cells - 40 hour (AID 1224874); settings: RealTime-Glo luminescence; max response: stronger effect = lower value; also: nearly all actives have a fitted effect of over 50% in size; also: potency is read from the fitted curve at half-maximal effect
In short: (§4)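 HEK293 + NanoLuc + prosubstrate, 600 cells/well; 5 h, 37 C/5% CO2; compound 23 nL in DMSO by pintool; 37 C; luminescence read at 0, 8, 16, 24, 32 and 40 h time points.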

[8] = A CellTox Green Cytotoxicity Assay to monitor cytotoxicity in HEK293 cells - 24 hour (AID 1224875); also: series mostly up to about 77 µM; nearly all actives have a fitted effect of over 45% in size
In short: as §2

[9] = A CellTox Green Cytotoxicity Assay to monitor cytotoxicity in HepG2 cells - 16 hour (AID 1224876); also: nearly all actives have a fitted effect of over 45% in size
In short: (§5)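 Measurements at 0, 8, 16, 24, 32 and 40 h of treatment captured CellTox Green fluorescence in HepG2 cells that had been co-plated with reagent and preincubated 5 h at 37 C/5% CO2.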

[10] = qHTS RealTime-Glo MT Cell Viability Assay in HepG2 cells - 32 hour (AID 1224877); also: nearly all actives have a fitted effect of over 55% in size
In short: (§6)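 Tox21 10K library screened in qHTS format on HepG2 cells carrying RealTime-Glo reagents. Compounds were added after a 5 h preincubation, and the luminescent signal from continuous culture was measured repeatedly during 40 h treatment.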

[11] = A CellTox Green Cytotoxicity Assay to monitor cytotoxicity in HepG2 cells - 24 hour (AID 1224878); also: nearly all actives have a fitted effect of over 45% in size; also: potency is read from the fitted curve at half-maximal effect
In short: as §5

[12] = A CellTox Green Cytotoxicity Assay to monitor cytotoxicity in HepG2 cells - 40 hour (AID 1224879); also: nearly all actives have a fitted effect of over 40% in size; also: potency is read from the fitted curve at half-maximal effect
In short: as §5

[13] = qHTS RealTime-Glo MT Cell Viability Assay in HEK293 cells - 0 hour (AID 1224880)
In short: as §4

[14] = A CellTox Green Cytotoxicity Assay to monitor cytotoxicity in HEK293 cells - 32 hour (AID 1224881); also: nearly all actives have a fitted effect of over 40% in size
In short: as §2

[15] = A CellTox Green Cytotoxicity Assay to monitor cytotoxicity in HepG2 cells - 0 hour (AID 1224882); also: nearly all actives have a fitted effect of over 35% in size
In short: as §5

[16] = A CellTox Green Cytotoxicity Assay to monitor cytotoxicity in HepG2 cells - 32 hour (AID 1224883); also: nearly all actives have a fitted effect of over 50% in size; also: potency is read from the fitted curve at half-maximal effect
In short: as §5

[17] = qHTS RealTime-Glo MT Cell Viability Assay in HEK293 cells - 16 hour (AID 1224872)
In short: as §1

[18] = qHTS RealTime-Glo MT Cell Viability Assay in HepG2 cells - 24 hour (AID 1224867); also: nearly all actives have a fitted effect of over 50% in size
In short: as §6
% is scaled to controls: 0 for no effect and ±100 for the full control effect.

O=S(=O)(O)c1ccc2ccccc2c1
inactive: Potency [1] | Potency [2] | outcome [3] | outcome [4] | Potency [5] | outcome [6] | max response [7] 19.4% and -5.62% | Potency [8] | Potency [9] | outcome [10] | Potency [11] | Potency [12] | Potency [13] | Potency [14] | outcome [15] | Potency [16]

C=CCNC(N)=S
inactive: Potency [1] | Potency [2] | outcome [3] | outcome [4] | Potency [5] | Potency [17] | outcome [6] | max response [7] -13.5% and 2.87% | Potency [8] | Potency [9] | outcome [10] | Potency [11] | Potency [12] | Potency [13] | Potency [14] | outcome [15] | Potency [16]

O=c1[nH]c(=O)n([C@H]2C[C@H](O)[C@@H](CO)O2)cc1Br
inactive: Potency [1] | outcome [3] | outcome [4] | Potency [5] | Potency [17] | max response [7] 0.308% | Potency [8] | Potency [9] | outcome [10] | Potency [11] | Potency [12] | Potency [13] | Potency [14] | outcome [15] | Potency [16]

Cc1occc(=O)c1O
inactive: Potency [1] | Potency [2] | outcome [3] | outcome [4] | Potency [5] | outcome [6] | max response [7] -7.52% and -0.505% | Potency [9] | outcome [10] | Potency [11] | Potency [12] | Potency [13] | Potency [14] | outcome [15] | Potency [16]

CCCSc1ccc2nc(NC(=O)OC)[nH]c2c1
active: Potency [12] 1.34 µM
inactive and 1.9 µM (active): Potency [11]
inactive and 1.51 µM (active): Potency [16]
inactive: Potency [1] | outcome [18] | outcome [3] | outcome [4] | Potency [5] | outcome [6] | Potency [8] | Potency [9] | outcome [10] | Potency [13] | Potency [14] | outcome [15]

CCOC(=O)NNc1nncc2ccccc12
inactive: Potency [1] | Potency [2] | outcome [3] | outcome [4] | Potency [5] | Potency [17] | outcome [6] | max response [7] 3.91% and 1.02% | Potency [8] | Potency [9] | outcome [10] | Potency [11] | Potency [12] | Potency [13] | Potency [14] | outcome [15] | Potency [16]

CC(=O)Nc1ccccc1
inactive: Potency [1] | outcome [18] | outcome [3] | outcome [4] | Potency [5] | outcome [6] | max response [7] 12.1% and 6.06% | Potency [8] | Potency [9] | outcome [10] | Potency [11] | Potency [12] | Potency [13] | Potency [14] | outcome [15] | Potency [16]

COc1cc(Cc2cnc(N)nc2N)cc(OC)c1OC
inactive: Potency [1] | Potency [2] | outcome [3] | outcome [4] | Potency [5] | outcome [6] | max response [7] -23% and -15.6% | Potency [9] | outcome [10] | Potency [11] | Potency [12] | Potency [13] | Potency [14] | outcome [15] | Potency [16]

C=CCOC(=O)c1ccccc1C(=O)OCC=C
inactive: Potency [1] | outcome [3] | outcome [4] | Potency [5] | Potency [17] | max response [7] 6.21% and 2.3% | Potency [9] | outcome [10] | Potency [11] | Potency [12] | Potency [13] | Potency [14] | outcome [15] | Potency [16]

OCCOCCN1CCN(C2=Nc3ccccc3Sc3ccccc32)CC1
active: Potency [7] 9.52 µM
inactive: Potency [1] | Potency [2] | outcome [3] | outcome [4] | Potency [5] | Potency [17] | outcome [6] | max response [7] -19.6% | Potency [9] | outcome [10] | Potency [11] | Potency [12] | Potency [13] | Potency [14] | outcome [15] | Potency [16]

O=C(O)c1cc(C(=O)O)cc(S(=O)(=O)O)c1
inactive: Potency [1] | outcome [18] | outcome [3] | outcome [4] | Potency [5] | outcome [6] | max response [7] -1.84% and 1.2% | Potency [8] | Potency [9] | outcome [10] | Potency [11] | Potency [12] | Potency [13] | Potency [14] | outcome [15] | Potency [16]

CN(C)CCC(c1ccc(Cl)cc1)c1ccccn1 (centres undefined)
inactive: Potency [1] | outcome [3] | outcome [4] | Potency [5] | Potency [17] | outcome [6] | max response [7] -8.75% and -11.3% | Potency [8] | Potency [9] | outcome [10] | Potency [11] | Potency [12] | Potency [13] | Potency [14] | outcome [15] | Potency [16]

Oc1cccc2ccccc12
inactive: Potency [1] | Potency [2] | outcome [3] | outcome [4] | Potency [5] | max response [7] -13.2% and -5.72% | Potency [8] | Potency [9] | outcome [10] | Potency [11] | Potency [12] | Potency [13] | Potency [14] | outcome [15] | Potency [16]
